We go through 44 molecules from article PMC8159961, “Exploring protein hotspots by optimized fragment pharmacophores” (Nature Communications, 2021).

Common to all, as to assay: primary screen, binary call; higher = more effect of the substance
One experiment deals with Factor Xa (bovine, UniProt P00743). Set-up: screenings were carried out in duplicate in one independent experiment. To be noted: 200 µM. How it is done:
Protease inhibitory assays were performed in transparent microtiter plates in a final volume of 200 µL with the use of chromogenic substrates. The reaction rates in the absence and in the presence of the inhibitor were measured; screenings were carried out in duplicate in one independent experiment and Ki values were determined in triplicate in two independent experiments.

A further experiment has as its target 5-HT6 receptor (human, UniProt P50406). Set-up: hit call from the mean of at least two separate experiments. To be noted: 10 µM.
In a further experiment the target is 5-HT7b receptor (human, UniProt P34969). Set-up: hit call from the mean of at least two separate experiments. To be noted: 10 µM.

Structures are written as SMILES.

5-HT7b receptor, sequence (P34969 whole entry, looked up): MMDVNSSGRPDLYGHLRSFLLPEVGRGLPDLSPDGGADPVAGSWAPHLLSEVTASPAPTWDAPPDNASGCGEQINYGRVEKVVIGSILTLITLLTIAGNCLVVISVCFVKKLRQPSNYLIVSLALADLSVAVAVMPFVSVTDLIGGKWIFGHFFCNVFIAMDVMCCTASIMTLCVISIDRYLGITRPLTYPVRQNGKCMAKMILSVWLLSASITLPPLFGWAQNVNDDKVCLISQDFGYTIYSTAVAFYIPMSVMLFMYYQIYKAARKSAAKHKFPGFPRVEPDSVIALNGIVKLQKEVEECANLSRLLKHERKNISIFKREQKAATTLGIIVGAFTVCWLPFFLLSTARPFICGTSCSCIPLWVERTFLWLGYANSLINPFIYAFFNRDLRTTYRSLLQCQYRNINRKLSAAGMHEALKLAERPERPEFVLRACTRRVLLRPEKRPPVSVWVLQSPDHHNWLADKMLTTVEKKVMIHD
5-HT6 receptor, sequence (P50406 whole entry, looked up): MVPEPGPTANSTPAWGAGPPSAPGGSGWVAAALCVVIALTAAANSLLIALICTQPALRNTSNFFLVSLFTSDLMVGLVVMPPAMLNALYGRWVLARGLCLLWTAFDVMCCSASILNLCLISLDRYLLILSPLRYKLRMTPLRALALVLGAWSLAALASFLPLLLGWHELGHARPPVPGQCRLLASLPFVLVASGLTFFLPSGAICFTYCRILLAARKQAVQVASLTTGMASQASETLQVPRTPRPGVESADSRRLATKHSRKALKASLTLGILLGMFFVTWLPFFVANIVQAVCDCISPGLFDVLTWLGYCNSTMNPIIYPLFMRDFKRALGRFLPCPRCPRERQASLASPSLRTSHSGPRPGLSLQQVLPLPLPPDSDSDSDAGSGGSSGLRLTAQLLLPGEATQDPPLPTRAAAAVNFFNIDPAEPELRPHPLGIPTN
Factor Xa, sequence (P00743 41-180 limits assumed): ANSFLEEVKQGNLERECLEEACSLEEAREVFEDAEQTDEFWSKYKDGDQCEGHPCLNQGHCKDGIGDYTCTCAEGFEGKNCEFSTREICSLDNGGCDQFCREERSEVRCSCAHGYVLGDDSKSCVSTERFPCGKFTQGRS
Factor Xa, sequence (P00743 234-492 limits assumed): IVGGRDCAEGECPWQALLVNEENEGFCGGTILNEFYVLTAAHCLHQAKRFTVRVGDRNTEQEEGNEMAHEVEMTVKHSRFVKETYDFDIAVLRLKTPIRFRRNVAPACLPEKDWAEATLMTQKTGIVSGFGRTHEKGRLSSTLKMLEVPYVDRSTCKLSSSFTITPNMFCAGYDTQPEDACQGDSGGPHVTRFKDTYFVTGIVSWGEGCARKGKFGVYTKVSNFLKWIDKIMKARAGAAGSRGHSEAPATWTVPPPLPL

Take `CC1(C)OC(=O)c2cc(Br)c(O)cc2O1`: the “Factor Xa” value with Factor Xa is 0 (inactive). The 5-HT6 with 5-HT6 receptor is 1 (active). Besides, in the experiment with 5-HT7b receptor, the 5-HT7 was 0 (inactive).

On to `O=C1CSC(Nc2ccc(F)cc2)=N1`, for which the “Factor Xa” value with Factor Xa was 0 (inactive). Also, the 5-HT6 in the experiment with 5-HT6 receptor was 0 (inactive). Further, the 5-HT7 with 5-HT7b receptor is 0 (inactive).

`O=c1[nH]c2c(s1)CCC2`: in the experiment with Factor Xa, the “Factor Xa” value was 0 (inactive). Besides, the 5-HT6 with 5-HT6 receptor is 0 (inactive). Further, the 5-HT7 in the experiment with 5-HT7b receptor was 0 (inactive).

As to `NC(=O)N1CCC(C(=O)O)CC1`, in the experiment with Factor Xa, the “Factor Xa” value was 0 (inactive). Moreover, the 5-HT6 with 5-HT6 receptor was 0 (inactive). Besides, the 5-HT7 with 5-HT7b receptor is 0 (inactive).

Regarding `Cc1nc(-c2ccccc2)cs1`, the “Factor Xa” value in the experiment with Factor Xa was 0 (inactive). For the same molecule, the 5-HT6 with 5-HT6 receptor is 1 (active). The 5-HT7 with 5-HT7b receptor is 0 (inactive).

For the molecule `O=C(O)CC1CCC(=O)N1` (stereo not drawn), in the experiment with Factor Xa, the “Factor Xa” value is 0 (inactive). Moreover, the 5-HT6 with 5-HT6 receptor was 0 (inactive). Besides, in the experiment with 5-HT7b receptor, the 5-HT7 was 0 (inactive).

For the molecule `CN1CC(=O)NC1=O`, in the experiment with Factor Xa, the “Factor Xa” value is 0 (inactive). Further, the 5-HT6 with 5-HT6 receptor is 0 (inactive). Besides, the 5-HT7 in the experiment with 5-HT7b receptor was 0 (inactive).

Regarding `CC(=O)c1ccc2c(c1)CCCN2`, the “Factor Xa” value with Factor Xa is 0 (inactive). Besides, the 5-HT6 with 5-HT6 receptor was 0 (inactive). Further, the 5-HT7 with 5-HT7b receptor is 0 (inactive).

As for `CC(=O)c1sc(-c2ccc(O)cc2)nc1C`, in the experiment with Factor Xa, the “Factor Xa” value was 1 (active). The 5-HT6 with 5-HT6 receptor is 1 (active). The 5-HT7 with 5-HT7b receptor was 0 (inactive).

As for `O=C1CCN(c2ccccn2)CC1`, the “Factor Xa” value with Factor Xa was 0 (inactive). Moreover, the 5-HT6 with 5-HT6 receptor is 0 (inactive). Further, the 5-HT7 with 5-HT7b receptor was 0 (inactive).

As to `O=C1CCC(=O)N(c2ccccc2)N1`, in the experiment with Factor Xa, the “Factor Xa” value was 0 (inactive). In the experiment with 5-HT6 receptor, the 5-HT6 is 0 (inactive). For the same molecule, the 5-HT7 with 5-HT7b receptor is 0 (inactive).

On to `CS(=O)(=O)Nc1ccc(C(=O)O)cc1`, for which the “Factor Xa” value with Factor Xa was 0 (inactive). For the same molecule, the 5-HT6 with 5-HT6 receptor was 0 (inactive). Moreover, the 5-HT7 with 5-HT7b receptor was 0 (inactive).

With `O=C(O)c1cccc(Nc2ncccn2)c1`, in the experiment with Factor Xa, the “Factor Xa” value was 0 (inactive). Besides, the 5-HT6 with 5-HT6 receptor is 1 (active). Moreover, the 5-HT7 in the experiment with 5-HT7b receptor is 0 (inactive).

Turning to `N[C@H]1c2ccccc2C[C@H]1CO`, in the experiment with Factor Xa, the “Factor Xa” value was 0 (inactive). Besides, the 5-HT6 in the experiment with 5-HT6 receptor is 0 (inactive). For the same molecule, in the experiment with 5-HT7b receptor, the 5-HT7 was 0 (inactive).

On to `O=C(Nc1ccccc1)C1CC1`, for which the “Factor Xa” value with Factor Xa was 0 (inactive). In addition, the 5-HT6 with 5-HT6 receptor was 0 (inactive). Besides, the 5-HT7 with 5-HT7b receptor was 0 (inactive).

With `N#CCCN1CCc2ccccc21`, in the experiment with Factor Xa, the “Factor Xa” value was 0 (inactive). Besides, the 5-HT6 with 5-HT6 receptor was 0 (inactive). The 5-HT7 with 5-HT7b receptor is 0 (inactive).

Consider `Nc1ccc(-c2ccccc2)cc1C(=O)O`, for which the “Factor Xa” value in the experiment with Factor Xa was 0 (inactive). The 5-HT6 with 5-HT6 receptor is 0 (inactive). Further, the 5-HT7 with 5-HT7b receptor is 0 (inactive).

With `COc1ccc(CN2CCNCC2)cc1F`, the “Factor Xa” value with Factor Xa was 0 (inactive). In addition, the 5-HT6 in the experiment with 5-HT6 receptor is 0 (inactive). In the experiment with 5-HT7b receptor, the 5-HT7 is 0 (inactive).

`CS(=O)(=O)c1ccc(N2CCNCC2)cc1`: in the experiment with Factor Xa, the “Factor Xa” value is 0 (inactive). For the same molecule, the 5-HT6 with 5-HT6 receptor is 0 (inactive). In the experiment with 5-HT7b receptor, the 5-HT7 was 0 (inactive).

With `O=C(c1ccccc1)N1CCC(CO)CC1`, the “Factor Xa” value in the experiment with Factor Xa is 0 (inactive). For the same molecule, in the experiment with 5-HT6 receptor, the 5-HT6 is 0 (inactive). Also, in the experiment with 5-HT7b receptor, the 5-HT7 was 0 (inactive).

For the molecule `O=C(NC1CC1)c1ccccc1O`, the “Factor Xa” value with Factor Xa was 0 (inactive). In the experiment with 5-HT6 receptor, the 5-HT6 was 0 (inactive). The 5-HT7 with 5-HT7b receptor is 0 (inactive).

Consider `c1cnc2c(c1)NCCC2`, for which the “Factor Xa” value with Factor Xa was 0 (inactive). Further, the 5-HT6 with 5-HT6 receptor is 0 (inactive). In the experiment with 5-HT7b receptor, the 5-HT7 is 0 (inactive).

On to `O=C1CC(CSc2ccc(Cl)cc2)=NN1`, for which, in the experiment with Factor Xa, the “Factor Xa” value is 0 (inactive). Besides, the 5-HT6 with 5-HT6 receptor is 0 (inactive). For the same molecule, the 5-HT7 in the experiment with 5-HT7b receptor is 0 (inactive).

On to `CC1CCc2sc(C(=O)O)cc2C1` (stereo not drawn), for which, in the experiment with Factor Xa, the “Factor Xa” value is 0 (inactive). For the same molecule, in the experiment with 5-HT6 receptor, the 5-HT6 is 0 (inactive). In addition, in the experiment with 5-HT7b receptor, the 5-HT7 is 0 (inactive).

In the case of `COc1ccccc1N1CCNCC1`, in the experiment with Factor Xa, the “Factor Xa” value was 0 (inactive). In addition, the 5-HT6 with 5-HT6 receptor was 1 (active). In addition, in the experiment with 5-HT7b receptor, the 5-HT7 is 1 (active).

`O=c1[nH]ncc2c1oc1ccccc12`: the “Factor Xa” value with Factor Xa is 0 (inactive). Besides, the 5-HT6 with 5-HT6 receptor is 0 (inactive). Moreover, the 5-HT7 with 5-HT7b receptor was 0 (inactive).

For `O=C1NC(=O)C2(CCc3ccccc32)N1` (stereo not drawn), the “Factor Xa” value with Factor Xa is 0 (inactive). Moreover, the 5-HT6 with 5-HT6 receptor is 0 (inactive). Moreover, the 5-HT7 with 5-HT7b receptor is 0 (inactive).

As to `NCC1(c2ccccc2)CCOCC1`, the “Factor Xa” value with Factor Xa is 0 (inactive). Further, in the experiment with 5-HT6 receptor, the 5-HT6 was 0 (inactive). Moreover, in the experiment with 5-HT7b receptor, the 5-HT7 is 0 (inactive).

On to `O=c1ccc2c([nH]1)CCCC2`, for which the “Factor Xa” value with Factor Xa was 0 (inactive). Further, in the experiment with 5-HT6 receptor, the 5-HT6 was 0 (inactive). For the same molecule, the 5-HT7 with 5-HT7b receptor is 0 (inactive).

Consider `CC(CN)N1CCc2sccc2C1` (stereo not drawn), for which, in the experiment with Factor Xa, the “Factor Xa” value is 0 (inactive). Further, the 5-HT6 with 5-HT6 receptor is 0 (inactive). The 5-HT7 in the experiment with 5-HT7b receptor was 0 (inactive).

`Clc1ccc2nnnn2n1`: the “Factor Xa” value with Factor Xa was 0 (inactive). In addition, the 5-HT6 with 5-HT6 receptor is 0 (inactive). In addition, the 5-HT7 with 5-HT7b receptor was 0 (inactive).

In the case of `Cc1cc(C)c2c(=O)[nH]n(C)c2n1`, in the experiment with Factor Xa, the “Factor Xa” value is 0 (inactive). For the same molecule, in the experiment with 5-HT6 receptor, the 5-HT6 is 0 (inactive). The 5-HT7 with 5-HT7b receptor was 0 (inactive).

Take `Cc1ccc(C)n1Cc1ccccc1Cl`: the “Factor Xa” value with Factor Xa was 0 (inactive). The 5-HT6 with 5-HT6 receptor was 0 (inactive). In the experiment with 5-HT7b receptor, the 5-HT7 was 0 (inactive).

With `Cn1nc(C(F)(F)F)cc1O`, in the experiment with Factor Xa, the “Factor Xa” value is 0 (inactive). For the same molecule, the 5-HT6 with 5-HT6 receptor was 0 (inactive). The 5-HT7 with 5-HT7b receptor was 0 (inactive).

For `Nc1ccc(SC(F)F)cc1`, in the experiment with Factor Xa, the “Factor Xa” value is 0 (inactive). For the same molecule, in the experiment with 5-HT6 receptor, the 5-HT6 is 0 (inactive). For the same molecule, the 5-HT7 in the experiment with 5-HT7b receptor is 0 (inactive).

Turning to `Oc1cnc(-c2ccccc2)nc1`, the “Factor Xa” value with Factor Xa is 0 (inactive). Further, the 5-HT6 with 5-HT6 receptor is 0 (inactive). For the same molecule, the 5-HT7 with 5-HT7b receptor was 0 (inactive).

For `Brc1ccc(-c2ccon2)cc1`, the “Factor Xa” value in the experiment with Factor Xa was 0 (inactive). Besides, in the experiment with 5-HT6 receptor, the 5-HT6 is 0 (inactive). The 5-HT7 with 5-HT7b receptor is 0 (inactive).

On to `c1ccc2oc(C3CCCNC3)nc2c1` (stereo not drawn), for which the “Factor Xa” value with Factor Xa is 0 (inactive). Further, the 5-HT6 with 5-HT6 receptor was 0 (inactive). Further, the 5-HT7 with 5-HT7b receptor was 0 (inactive).

Consider `O=C(c1ccccc1F)N1CCNCC1`, for which, in the experiment with Factor Xa, the “Factor Xa” value was 1 (active). In the experiment with 5-HT6 receptor, the 5-HT6 was 0 (inactive). Further, in the experiment with 5-HT7b receptor, the 5-HT7 was 0 (inactive).

For `CS(=O)(=O)c1ccc(OC(F)(F)F)cc1`, in the experiment with Factor Xa, the “Factor Xa” value was 0 (inactive). For the same molecule, in the experiment with 5-HT6 receptor, the 5-HT6 was 0 (inactive). Besides, the 5-HT7 in the experiment with 5-HT7b receptor is 0 (inactive).

In the case of `NC1CCc2ccccc21` (stereo not drawn), the “Factor Xa” value in the experiment with Factor Xa is 0 (inactive). Also, the 5-HT6 with 5-HT6 receptor was 0 (inactive). Further, the 5-HT7 with 5-HT7b receptor is 0 (inactive).

Regarding `C1=C[C@H]2O[C@@H]1c1ccccc12`, in the experiment with Factor Xa, the “Factor Xa” value was 0 (inactive). Besides, in the experiment with 5-HT6 receptor, the 5-HT6 was 0 (inactive). Moreover, the 5-HT7 with 5-HT7b receptor is 0 (inactive).

As for `O=C(c1ccncc1)N1CCNCC1`, in the experiment with Factor Xa, the “Factor Xa” value is 0 (inactive). For the same molecule, the 5-HT6 in the experiment with 5-HT6 receptor is 0 (inactive). The 5-HT7 in the experiment with 5-HT7b receptor was 0 (inactive).

With `NC(c1ccccc1)c1ccccc1`, the “Factor Xa” value with Factor Xa is 0 (inactive). In the experiment with 5-HT6 receptor, the 5-HT6 is 0 (inactive). In the experiment with 5-HT7b receptor, the 5-HT7 is 0 (inactive).
